Results published in PubChem BioAssay (NCI).
About 79,000 compounds went through this panel and 15% of them were active in at least one assay; those are over-represented in the sample as a whole. Unmarked numbers belong to inactive results. Calls of active or inactive are those of the source. Rule as the data show it: active = growth inhibition above about 70%; inactive = the rest.

Experiments:
[1] = NCI Yeast Anticancer Drug Screen. Data for the rad50 strain (AID 155);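 also: 0% = growth of vehicle-only cultures of the same strain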; conditions: S. cerevisiae rad50 strain growth inhibition; at 50.0 µM; stronger effect = higher value
How it was run: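 Vehicle-treated cultures provide the reference for the growth inhibition reported for compound-exposed, repair-deficient yeast.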

[2] = NCI Yeast Anticancer Drug Screen. Data for the mec2-1 strain (AID 157); conditions: S. cerevisiae mec2-1 strain, at 50.0 µM, stronger effect = higher value
How it was run: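 mec2-1 yeast strain, carrying an alteration in DNA damage repair or cell cycle control, was exposed to compounds; growth inhibition was measured relative to vehicle-treated controls.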

[3] = NCI Yeast Anticancer Drug Screen. Data for the sgs1 mgt1 strain (AID 161);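 also: 0% = growth of cultures given vehicle only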; conditions: S. cerevisiae sgs1 mgt1 strain, at 50.0 µM, stronger effect = higher value
How it was run: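 This yeast growth screen uses a strain with defined DNA-repair lesions; compound-treated growth is compared with vehicle-treated growth.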

[4] = NCI Yeast Anticancer Drug Screen. Data for the cln2 rad14 strain (AID 165);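 also: 0% = growth equal to vehicle treated cultures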; conditions: S. cerevisiae cln2 rad14 strain, at 50.0 µM, stronger effect = higher value
How it was run: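 Yeast carrying cln2 and rad14 alterations (cell cycle control and DNA damage repair) were exposed to compounds. Growth inhibition was measured against vehicle-treated controls.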

[5] = NCI Yeast Anticancer Drug Screen. Data for the bub3 strain (AID 167); conditions: S. cerevisiae bub3 mutant strain, at 50.0 µM, stronger effect = higher value
How it was run: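 Mutant yeast screening strain plus compound; vehicle-treated cultures serve as the 0% inhibition reference.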

[6] = NCI Yeast Anticancer Drug Screen. Data for the mlh1 rad18 strain (AID 175); conditions: S. cerevisiae mlh1 rad18 strain growth inhibition; at 50.0 µM; stronger effect = higher value
How it was run: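 Growth inhibition of the yeast strain was measured after compound exposure and expressed relative to vehicle-treated controls. The strain carries defined defects in DNA damage repair.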

Row | Compound | growth inhibition [1] | growth inhibition [2] | growth inhibition [3] | growth inhibition [4] | growth inhibition [5] | growth inhibition [6]
1 | CC1(C)COC(c2ccc(C(C)(C)C)cc2C(O)(c2cc(C(C)(C)C)ccc2C2=NC(C)(C)CO2)c2cc(C(C)(C)C)ccc2C2=NC(C)(C)CO2)=N1 | -8.8% | -4.2% | 7% | -5.5% | 28.6% | -1.1%
2 | Cc1c2ccccc2nc(CSCCO)[n+]1[O-] | -10.8% | -22.1% | -7.95% | -2.1% | 5.5% | -16.2%
3 | Nc1cc2c(cc1Br)-c1ccc(Cl)cc1C2=O | 1.2% | 5% | 7.3% | -54.4% | 0% | -0.5%
4 | O=C(O)CCSc1ccc([N+](=O)[O-])cc1 | -7.3% | -18.6% | -4.75% | -44.1% | -11.5% | 52.6%
5 | CCCCN(CCO)CCO | -4.95% | -8.45% | 9.3% | 14.8% | 9.4% | 2.75%
6 | N=C(N)n1ncc2c1CCC/C2=N/N=C(N)N | 17.5% | 17.1% | 13.5% | 64.3% | 29.9% | 3.9%
7 | O=Cc1c2cnc(c1O)CSCCCCSC2 | -9.2% | -3.8% | -10.8% | -45.2% | -16.4% | -1.8%
8 | CCC/C(CC)=N\Nc1ccc([N+](=O)[O-])cc1[N+](=O)[O-] | -6.9% | 9.4% | -2.35% | 30.9% | 12.9% | -4.1%
9 | N#CC1CNCCC1=N (stereo unspecified) | -5.75% | -3.2% | 13.4% | -1.1% | -1.55% | -6.8%
10 | CCCCSc1ccc2n(C)c(-c3ccc(/C=N\NC(=O)c4ccc(C(=O)N/N=C\c5ccc(-c6c[n+]7cc(SCCCC)ccc7n6C)cc5)cc4)cc3)c[n+]2c1 | -15.8% | -14.7% | -17.9% | -8.45% | -7.1% | -1.65%
11 | Cc1nc(N)nc2c1ncn2CCO | 14.6% | 16.1% | 9.6% | -4.25% | 24.9% | 9.85%
12 | Cc1cccc(NC(=O)c2c(Br)c(Br)c(Br)c(Br)c2C(=O)O)c1C | 26.9% | -18% | 12.7% | 2.85% | 5.4% | -4.3%
13 | CCOC(=O)c1cc2cc(Cc3ccc4[nH]c(C(=O)OCC)cc4c3)ccc2[nH]1 | -12.8% | -21.4% | -26.2% | -26.4% | -32.2% | -43.6%
14 | CCC(CCc1ccc(OC)c(OC)c1)C(=O)O (stereo unspecified) | 1.8% | 12.2% | 14.2% | -9.85% | 29.4% | 9.15%
15 | CC[n+]1ccc(C#N)cc1 | 19.9% | -3.25% | 7.85% | 7.9% | 2.6% | 16.9%
16 | CCCCCCCCNC(=O)CBr | 5.3% | 9.85% | 22.8% | -25.4% | 13.3% | 6.15%
17 | CCNc1nc(Cl)nc(C(Cl)(Cl)Cl)c1Cl (tested in a mixture with another compound) | 96.6% (active) | 95.1% (active) | 97.8% (active) | 74.6% (active) | 71% (active) | 95.5% (active)
18 | O=S(c1ccc(O)cc1)c1ccc(O)cc1 | -24.2% | -4.95% | 0.55% | 1.35% | -1.1% | -2.35%
19 | Cc1cccc(C(=O)OCCBr)c1 | 27.1% | 3.95% | 13.7% | -28.4% | 9.9% | 10.9%
20 | COc1ccc(N2C(=O)C3C=CC(n4[nH]c(=O)n(Cc5ccccc5)c4=O)CC3C2=O)cc1 (stereo unspecified) | 6.6% | 1.8% | -0.9% | -20.9% | 8.4% | -25.6%
21 | O=C(O)C(=O)O.[NH-]CC(O)CN(CC(O)CO)c1ccccc1.[Pt+2] (stereo unspecified) | 23.2% | 1.35% | 6.85% | 21.7% | -1.45% | 11.1%

Row | Compound | growth inhibition [1] | growth inhibition [2] | growth inhibition [3] | growth inhibition [4] | growth inhibition [5] | growth inhibition [6]
22 | COC(=O)/C(=C\C(=O)c1ccc(Br)cc1)NN=C(c1ccccc1)c1ccccc1 | -20.3% | -1.55% | -3.3% | 4.25% | -20.1% | -20.4%
23 | Cc1cc(C)[n+](C)c2cc3ccccc3cc12 | 26.4% | -20.2% | 20.9% | 44.2% | -8.55% | -28.5%
24 | COC(=O)C1C(=O)N(C)c2cc(C)c(C)cc2C1(C)C (stereo unspecified) | 7.55% | -9.4% | 1.6% | 5.8% | 24.9% | -3.9%
25 | Cc1cccc(-c2cc(=O)c3c(C)cc(C)nc3[nH]2)c1 | -2.1% | 2.7% | 21.9% | 24.8% | 24.1% | -39.4%
26 | NC(=O)C(N)C(N)=NCc1ccccc1 (stereo unspecified) | 10% | 1.35% | 4.15% | -7.25% | -2.3% | 13.5%
27 | C=C(CN(C)C)C1(c2ccccc2)CC2(CCCC2)C(=O)O1 (stereo unspecified) | 24.2% | 12% | 13.3% | -4.75% | 11.9% | 25.5%
28 | CC(C)c1ccc(C(C)(C)O)cc1 | 4.75% | 15.7% | -19.8% | -7.8% | -6.8% | -17.6%
29 | COc1cc(=O)[nH]c(-c2ccccc2)c1OC | -3.55% | 3.95% | 9% | -5.05% | 7.7% | 0.05%
30 | Cc1ccc(CNC(=O)C2CCCCC2C(=O)O)cc1 (stereo unspecified) | 6.65% | 21.7% | 6.95% | 10.4% | 27.9% | -16.1%
31 | COc1ccc2c(c1)Cc1cc(N=[N+]([O-])c3ccc4c(c3)Cc3cc(OC)ccc3-4)ccc1-2 | 8.65% | 1.35% | -17.9% | -80% | 47.5% | 9.85%
32 | O=C(N/C=C\NC(=O)Nc1cccc(Cl)c1)Nc1cccc(Cl)c1 | 40.8% | 16.1% | 15.8% | 15.8% | -1.95% | 18.8%
33 | O=c1c2ccccc2n2c(-c3ccccc3O)nnc2n1-c1ccccc1 | 6.5% | 14.8% | 35.1% | 26.2% | 6.6% | 18.2%
34 | C=CCOc1cc2c(cc1Cc1ccc3c(c1)OCO3)OCO2 | -6.85% | -7.75% | -7.9% | 9.25% | 7.5% | -3.05%
35 | O=C1C=C(C2=CC(=O)C(=O)c3ccccc32)c2ccccc2C1=O | 27.5% | 9.45% | 6.55% | -5% | 53.1% | 35.2%
36 | CC(=O)CC1CCCC1 | 19.4% | 0.6% | 19.9% | 15.9% | 5.3% | 17.9%
37 | CCOC(=O)c1c(-c2ccccc2)n2c3c(cccc13)CC2 | 6.85% | -5.2% | -6.05% | 6.15% | 6.55% | 27.5%
38 | CNC(=O)Sc1ccc(C)c([N+](C)(C)C)c1 | 10.1% | 5.6% | 9% | -9.6% | 18.1% | 18.5%
39 | CN(C)CCCn1ncc(Sc2cc([N+](=O)[O-])ccc2N)c(Cl)c1=O | 2.9% | -6.35% | -12.3% | -8.25% | -5.55% | -6.9%
40 | CN(C)C(=O)C1CCC(=O)N1 (stereo unspecified) | 3.1% | 10.6% | 6.6% | -4.95% | 10.6% | -0.3%
41 | O=CC(O)C(O)C(O)C(O)COC1OC(CO)C(O)C(O)C1O (stereo unspecified) | 22.6% | -11.7% | 21.2% | 8% | 23% | 11.1%
